Of roughly 7,900 targets only a part is listed; those with a hit were picked by preference. About 0.6% of all pairs of compound and target were hits.
How the values were obtained:
Assay in all cases: log2 fold change, soluble protein after heating vs DMSO (PISA); higher = thermal stabilisation; K562 cells, 10 uM, 30 min; active = over 0.2 and 3.5 SD of the protein, either way, in both replicates (recomputed)
[1] = compound: COC1=CC=C(C=C1)CN2C=CC3=C2C=C(C=C3)C(=O)NO
How it was run: (§1)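 Soluble protein was defined as the supernatant after 21,000xg for 90 min. It came from K562 cells at 2×10^6 cells/mL given 10 μM compound for 30 min, heated in aliquots for 3 min across 48°C-58°C, pooled, and extracted in PBS with 0.5% NP-40 at 4°C, and was quantified by TMTpro 16plex LC-MS/MS with equalised channel sums. Thermal stability against control samples, from duplicates, is reported as log2 fold change.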

filanesib = compound: CON(C)C(=O)N1N=C(c2cc(F)ccc2F)S[C@@]1(CCCN)c1ccccc1 [filanesib]
How it was run: as §1

zotarolimus = compound: CO[C@H]1C[C@@H]2CC[C@@H](C)[C@@](O)(O2)C(=O)C(=O)N2CCCC[C@H]2C(=O)O[C@H]([C@H](C)C[C@@H]2CC[C@H](n3cnnn3)[C@H](OC)C2)CC(=O)[C@H](C)/C=C(\C)[C@@H](O)[C@@H](OC)C(=O)[C@H](C)C[C@H](C)/C=C/C=C/C=C/1C [zotarolimus]
How it was run: as §1

idasanutlin = compound: COc1cc(C(=O)O)ccc1NC(=O)[C@@H]1N[C@@H](CC(C)(C)C)[C@](C#N)(c2ccc(Cl)cc2F)[C@H]1c1cccc(Cl)c1F [idasanutlin]
How it was run: as §1

alisertib = compound: COc1cc(Nc2ncc3c(n2)-c2ccc(Cl)cc2C(c2c(F)cccc2OC)=NC3)ccc1C(=O)O [alisertib]
How it was run: as §1

[2] = compound: COc1cc2nc(-c3cc(F)ccc3O)nc(N[C@@H]3CNC[C@H]3C(C)(C)O)c2cc1OC
How it was run: as §1

gefitinib = compound: COc1cc2ncnc(Nc3ccc(F)c(Cl)c3)c2cc1OCCCN1CCOCC1 [gefitinib]
How it was run: as §1

[3] = compound: COc1cccc2cc(-c3nc([C@H]4CC[C@H](C(=O)O)CC4)n4ncnc(N)c34)[nH]c12
How it was run: as §1

lapatinib = compound: CS(=O)(=O)CCNCc1ccc(-c2ccc3ncnc(Nc4ccc(OCc5cccc(F)c5)c(Cl)c4)c3c2)o1 [lapatinib]
How it was run: as §1

pictilisib = compound: CS(=O)(=O)N1CCN(Cc2cc3nc(-c4cccc5[nH]ncc45)nc(N4CCOCC4)c3s2)CC1 [pictilisib]
How it was run: as §1

[4] = compound: CS(=O)(=O)c1ccc(-c2cnc(N)c(C(=O)Nc3ccccc3)n2)cc1
How it was run: as §1

crizotinib = compound: C[C@@H](Oc1cc(-c2cnn(C3CCNCC3)c2)cnc1N)c1c(Cl)ccc(F)c1Cl [crizotinib]
How it was run: as §1

[5] = compound: C[C@@H]1COCCN1C2=NC(=NC(=C2)C3(CC3)S(=O)(=O)C)C4=C5C=CNC5=CC=C4
How it was run: as §1

[6] = compound: C[C@H](C1=CC=C(C=C1)C(=O)NC2=C3C=CNC3=NC=C2)N
How it was run: as §1

duvelisib = compound: C[C@H](Nc1ncnc2nc[nH]c12)c1cc2cccc(Cl)c2c(=O)n1-c1ccccc1 [duvelisib]
How it was run: as §1

gandotinib = compound: Cc1cc(Nc2cc(CN3CCOCC3)c3nc(C)c(Cc4ccc(Cl)cc4F)n3n2)n[nH]1 [gandotinib]
How it was run: as §1

tozasertib = compound: Cc1cc(Nc2cc(N3CCN(C)CC3)nc(Sc3ccc(NC(=O)C4CC4)cc3)n2)n[nH]1 [tozasertib]
How it was run: as §1

[7] = compound: Cc1cc(SCc2sc(-c3ccc(C(F)(F)F)cc3)nc2C)ccc1OCC(=O)O
How it was run: as §1

doramapimod = compound: Cc1ccc(-n2nc(C(C)(C)C)cc2NC(=O)Nc2ccc(OCCN3CCOCC3)c3ccccc23)cc1 [doramapimod]
How it was run: as §1

ispinesib = compound: Cc1ccc(C(=O)N(CCCN)[C@@H](c2nc3cc(Cl)ccc3c(=O)n2Cc2ccccc2)C(C)C)cc1 [ispinesib]
How it was run: as §1

Measured: log2 fold change

TEX264 (UniProt Q9Y6I9)
Sequence of UniProt Q9Y6I9 (Q9Y6I9 whole entry, looked up): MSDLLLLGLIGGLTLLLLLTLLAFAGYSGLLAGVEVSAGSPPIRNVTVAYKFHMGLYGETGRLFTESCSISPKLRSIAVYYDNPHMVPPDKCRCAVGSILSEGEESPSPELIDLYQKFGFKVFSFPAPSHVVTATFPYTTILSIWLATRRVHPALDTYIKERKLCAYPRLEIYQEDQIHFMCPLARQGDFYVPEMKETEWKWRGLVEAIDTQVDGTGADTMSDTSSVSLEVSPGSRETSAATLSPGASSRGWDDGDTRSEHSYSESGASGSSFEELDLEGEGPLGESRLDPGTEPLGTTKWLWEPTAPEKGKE
inactive: [1] 0.07 | filanesib -0.169 | zotarolimus 0.059 | idasanutlin -0.076 | alisertib -0.042 | [2] 0.163 | gefitinib 0.164 | [3] -0.046 | lapatinib 0.421 | pictilisib 0.321 | [4] 0.361 | crizotinib 0.079 | [5] 0.064 | [6] 0.176 | duvelisib 0.037 | gandotinib -0.059 | tozasertib 0.113 | [7] -0.028 | doramapimod 0.039 | ispinesib -0.016

SLK isoform 2 (UniProt Q9H2G2)
Sequence of UniProt Q9H2G2 (Q9H2G2 whole entry, looked up): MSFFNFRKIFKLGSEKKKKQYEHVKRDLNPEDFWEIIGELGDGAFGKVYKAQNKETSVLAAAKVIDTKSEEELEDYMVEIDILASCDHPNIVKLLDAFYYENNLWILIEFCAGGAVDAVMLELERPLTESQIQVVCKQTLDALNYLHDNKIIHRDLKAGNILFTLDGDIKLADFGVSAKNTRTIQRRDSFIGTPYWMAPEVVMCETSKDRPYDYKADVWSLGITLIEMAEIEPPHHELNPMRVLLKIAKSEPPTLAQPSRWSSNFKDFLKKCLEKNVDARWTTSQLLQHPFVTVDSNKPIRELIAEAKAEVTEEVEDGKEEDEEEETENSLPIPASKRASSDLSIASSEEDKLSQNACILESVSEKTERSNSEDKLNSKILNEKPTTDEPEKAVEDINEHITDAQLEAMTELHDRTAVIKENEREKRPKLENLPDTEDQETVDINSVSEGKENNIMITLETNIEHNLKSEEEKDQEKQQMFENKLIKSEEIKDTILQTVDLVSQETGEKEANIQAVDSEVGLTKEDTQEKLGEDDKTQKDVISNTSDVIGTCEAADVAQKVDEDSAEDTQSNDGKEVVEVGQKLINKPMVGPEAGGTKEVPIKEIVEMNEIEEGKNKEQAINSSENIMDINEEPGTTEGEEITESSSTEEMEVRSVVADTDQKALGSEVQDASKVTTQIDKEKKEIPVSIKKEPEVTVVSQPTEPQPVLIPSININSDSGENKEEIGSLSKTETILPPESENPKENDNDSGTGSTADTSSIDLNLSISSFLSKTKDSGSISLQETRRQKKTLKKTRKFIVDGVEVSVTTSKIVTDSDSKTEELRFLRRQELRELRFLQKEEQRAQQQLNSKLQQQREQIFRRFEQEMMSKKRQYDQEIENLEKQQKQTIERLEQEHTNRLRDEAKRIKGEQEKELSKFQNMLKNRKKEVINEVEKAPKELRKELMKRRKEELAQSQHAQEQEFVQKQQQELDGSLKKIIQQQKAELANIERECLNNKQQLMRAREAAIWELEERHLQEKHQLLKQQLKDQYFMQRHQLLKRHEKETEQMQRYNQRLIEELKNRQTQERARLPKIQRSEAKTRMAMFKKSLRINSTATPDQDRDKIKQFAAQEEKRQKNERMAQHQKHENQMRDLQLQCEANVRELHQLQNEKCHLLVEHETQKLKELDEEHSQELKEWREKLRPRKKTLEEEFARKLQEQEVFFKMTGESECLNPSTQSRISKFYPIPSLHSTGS
active: pictilisib 0.212
inactive: [1] 0.001 | filanesib 0.042 | zotarolimus -0.007 | idasanutlin -0.008 | alisertib -0.045 | [2] -0.103 | gefitinib 0.025 | [3] -0.079 | lapatinib -0.193 | [4] 0.016 | crizotinib -0.068 | [5] 0.07 | [6] 0.014 | duvelisib 0.072 | gandotinib 0.102 | tozasertib -0.225 | [7] 0.052 | doramapimod -0.118 | ispinesib 0.021

TK1 (UniProt P04183)
Sequence of UniProt P04183 (P04183 whole entry, looked up): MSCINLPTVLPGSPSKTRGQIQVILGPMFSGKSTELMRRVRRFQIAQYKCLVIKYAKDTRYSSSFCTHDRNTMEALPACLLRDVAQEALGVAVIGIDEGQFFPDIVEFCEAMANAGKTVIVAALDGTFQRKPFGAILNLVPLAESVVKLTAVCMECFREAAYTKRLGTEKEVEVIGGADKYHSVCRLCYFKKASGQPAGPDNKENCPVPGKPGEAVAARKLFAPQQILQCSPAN
inactive: [1] -0.012 | zotarolimus -0.023 | idasanutlin -0.011 | alisertib -0.034 | [2] 0.021 | gefitinib -0.018 | [3] 0.073 | lapatinib -0.009 | pictilisib 0.045 | [4] -0.046 | crizotinib 0.011 | [5] -0.008 | [6] -0.097 | duvelisib 0.004 | gandotinib -0.055 | tozasertib -0.032 | [7] -0.03 | doramapimod -0.013 | ispinesib 0.017
active: filanesib -0.258

SPART (UniProt Q8N0X7)
inactive: [1] -0.073 | filanesib 0.011 | zotarolimus 0.02 | idasanutlin 0.03 | alisertib -0.009 | [2] 0.067 | gefitinib 0.054 | [3] -0.028 | lapatinib -0.015 | pictilisib 0.05 | [4] 0.006 | crizotinib -0.107 | [5] 0.056 | [6] 0.101 | duvelisib 0.053 | gandotinib -0.088 | tozasertib 0.044 | [7] 0.055 | doramapimod 0.014 | ispinesib -0.001

SPECC1 (UniProt Q5M775)
active: [1] -0.357 | [3] 0.309
inactive: filanesib 0.064 | zotarolimus 0.038 | idasanutlin -0.111 | alisertib -0.019 | [2] -0.014 | gefitinib 0.028 | lapatinib -0.006 | pictilisib 0.08 | [4] -0.104 | crizotinib -0.085 | [5] -0.02 | [6] 0.045 | duvelisib 0.014 | gandotinib -0.18 | tozasertib 0.007 | [7] -0.036 | doramapimod 0.137 | ispinesib -0.079

SPR (UniProt P35270)
Sequence of UniProt P35270 (P35270 whole entry, looked up): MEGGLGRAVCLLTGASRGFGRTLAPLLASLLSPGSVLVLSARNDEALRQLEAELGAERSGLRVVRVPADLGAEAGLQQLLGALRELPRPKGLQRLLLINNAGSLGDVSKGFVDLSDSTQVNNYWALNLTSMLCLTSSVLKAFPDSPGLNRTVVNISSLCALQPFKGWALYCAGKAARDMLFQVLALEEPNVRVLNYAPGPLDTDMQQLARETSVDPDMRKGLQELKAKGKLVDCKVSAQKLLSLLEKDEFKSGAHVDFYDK
inactive: filanesib -0.087 | zotarolimus 0 | idasanutlin -0.225 | alisertib -0.051 | [2] -0.039 | gefitinib -0.008 | [3] 0.021 | lapatinib -0.031 | [4] -0.006 | crizotinib 0.125 | [5] 0.058 | [6] -0.059 | duvelisib 0.109 | gandotinib 0.288 | tozasertib 0.154 | [7] -0.025 | doramapimod -0.05 | ispinesib -0.103
active: [1] 0.794 | pictilisib 0.681

SLC7A6OS (UniProt Q96CW6)
inactive: [1] -0.085 | filanesib 0.006 | zotarolimus 0.046 | idasanutlin -0.034 | alisertib -0.073 | [2] -0.072 | gefitinib 0.007 | [3] -0.037 | lapatinib 0.038 | pictilisib 0.019 | [4] 0.047 | crizotinib -0.04 | [5] 0.004 | [6] -0.133 | duvelisib 0.047 | gandotinib -0.081 | tozasertib 0.028 | [7] -0.049 | doramapimod 0.214 | ispinesib 0.077

TIPRL (UniProt O75663)
Sequence of UniProt O75663 (O75663 whole entry, looked up): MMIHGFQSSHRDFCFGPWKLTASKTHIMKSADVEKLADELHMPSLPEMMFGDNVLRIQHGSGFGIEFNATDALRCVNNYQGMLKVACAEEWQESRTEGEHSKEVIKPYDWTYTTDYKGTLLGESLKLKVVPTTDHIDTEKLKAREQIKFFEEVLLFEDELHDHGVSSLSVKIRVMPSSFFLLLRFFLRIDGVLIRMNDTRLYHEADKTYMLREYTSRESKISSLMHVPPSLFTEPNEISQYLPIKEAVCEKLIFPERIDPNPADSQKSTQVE
inactive: [1] 0.011 | filanesib -0.063 | zotarolimus -0.013 | idasanutlin -0.104 | alisertib 0.014 | [2] 0.043 | gefitinib -0.034 | [3] -0.009 | lapatinib -0.009 | pictilisib 0.034 | [4] 0.065 | crizotinib -0.167 | [5] 0.143 | [6] -0.023 | duvelisib -0.016 | gandotinib -0.159 | tozasertib -0.011 | [7] 0.065 | doramapimod -0.034 | ispinesib -0.055

TFB2M (UniProt Q9H5Q4)
inactive: [1] -0.044 | filanesib -0.074 | zotarolimus -0.001 | idasanutlin -0.055 | alisertib 0.011 | [2] 0.006 | gefitinib 0.002 | [3] 0.037 | lapatinib -0.001 | pictilisib -0.021 | [4] -0.013 | crizotinib -0.06 | [5] 0.096 | [6] 0.025 | duvelisib 0.049 | gandotinib -0.19 | tozasertib 0.013 | [7] 0.033 | doramapimod -0.024 | ispinesib -0.044

SLC25A39 (UniProt Q9BZJ4)
Sequence of UniProt Q9BZJ4 (Q9BZJ4 whole entry, looked up): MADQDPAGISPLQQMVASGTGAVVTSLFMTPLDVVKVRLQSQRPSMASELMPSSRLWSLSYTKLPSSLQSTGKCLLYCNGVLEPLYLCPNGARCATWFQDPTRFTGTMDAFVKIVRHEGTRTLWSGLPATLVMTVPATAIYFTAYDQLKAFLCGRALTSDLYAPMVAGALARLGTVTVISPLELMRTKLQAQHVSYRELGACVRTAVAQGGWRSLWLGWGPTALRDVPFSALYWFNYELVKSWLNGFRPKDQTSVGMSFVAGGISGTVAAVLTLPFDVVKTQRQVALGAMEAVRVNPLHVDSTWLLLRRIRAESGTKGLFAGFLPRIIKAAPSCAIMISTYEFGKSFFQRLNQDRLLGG
inactive: [1] -0.069 | filanesib -0.255 | zotarolimus 0.073 | idasanutlin -0.115 | alisertib 0.123 | [2] -0.49 | gefitinib -0.344 | [3] 0.224 | lapatinib -0.044 | pictilisib -0.072 | [4] -0.029 | crizotinib -0.025 | [5] 0.14 | [6] -0.165 | duvelisib 0.044 | gandotinib 0.075 | tozasertib 0.269 | [7] -0.08 | doramapimod -0.079 | ispinesib -0.523

SNUPN (UniProt O95149)
inactive: [1] 0.001 | filanesib -0.09 | zotarolimus -0.007 | idasanutlin 0.05 | alisertib -0.013 | [2] -0.05 | gefitinib 0.014 | [3] 0.005 | lapatinib 0.019 | pictilisib -0.021 | [4] 0.019 | crizotinib -0.187 | [5] 0.045 | [6] -0.007 | duvelisib -0.001 | gandotinib -0.074 | tozasertib 0.017 | [7] -0.014 | doramapimod -0.007 | ispinesib 0.029

SRI (UniProt P30626)
Sequence of UniProt P30626 (P30626 whole entry, looked up): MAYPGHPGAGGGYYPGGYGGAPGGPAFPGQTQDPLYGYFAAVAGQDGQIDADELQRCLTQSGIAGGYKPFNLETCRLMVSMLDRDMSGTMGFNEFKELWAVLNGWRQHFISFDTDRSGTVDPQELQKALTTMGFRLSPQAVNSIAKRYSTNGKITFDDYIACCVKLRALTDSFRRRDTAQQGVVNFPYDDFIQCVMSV
active: ispinesib 0.353
inactive: [1] -0.015 | filanesib 0.053 | zotarolimus 0.133 | idasanutlin -0.031 | alisertib -0.035 | [2] -0.109 | gefitinib 0.01 | [3] 0.023 | lapatinib 0.008 | pictilisib -0.04 | [4] -0.061 | crizotinib 0.082 | [5] 0.159 | [6] -0.139 | duvelisib 0.212 | gandotinib -0.03 | tozasertib 0.106 | [7] 0.066 | doramapimod -0.032

STIM1 (UniProt Q13586)
Sequence of UniProt Q13586 (Q13586 whole entry, looked up): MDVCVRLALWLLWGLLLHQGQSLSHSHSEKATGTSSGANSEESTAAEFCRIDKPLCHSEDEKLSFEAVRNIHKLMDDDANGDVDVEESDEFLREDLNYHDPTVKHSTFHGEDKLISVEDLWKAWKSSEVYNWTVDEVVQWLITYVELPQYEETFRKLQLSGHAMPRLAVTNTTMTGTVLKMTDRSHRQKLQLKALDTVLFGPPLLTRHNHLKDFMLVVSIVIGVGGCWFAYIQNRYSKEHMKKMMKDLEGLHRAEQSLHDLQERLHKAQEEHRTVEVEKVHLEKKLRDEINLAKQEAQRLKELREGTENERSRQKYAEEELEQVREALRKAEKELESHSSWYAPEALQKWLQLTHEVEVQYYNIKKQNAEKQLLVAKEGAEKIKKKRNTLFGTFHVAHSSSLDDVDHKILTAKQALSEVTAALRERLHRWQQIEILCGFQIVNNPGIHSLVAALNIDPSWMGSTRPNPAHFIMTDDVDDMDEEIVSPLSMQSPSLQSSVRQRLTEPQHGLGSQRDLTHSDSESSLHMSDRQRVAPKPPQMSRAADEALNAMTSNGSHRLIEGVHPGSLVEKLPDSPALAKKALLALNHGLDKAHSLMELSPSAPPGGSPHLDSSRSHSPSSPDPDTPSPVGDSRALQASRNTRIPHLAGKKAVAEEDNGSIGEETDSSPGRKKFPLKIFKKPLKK
inactive: [1] 0.048 | filanesib -0.123 | zotarolimus 0.041 | idasanutlin 0.02 | alisertib -0.029 | [2] -0.218 | gefitinib 0 | [3] 0.037 | lapatinib -0.011 | pictilisib 0.036 | [4] 0.015 | crizotinib -0.07 | [5] 0.087 | [6] -0.028 | duvelisib 0.014 | gandotinib -0.008 | tozasertib -0.018 | [7] 0.057 | doramapimod 0.011 | ispinesib -0.233

SLC30A10 (UniProt Q6XR72)
inactive: [1] 0.06 | filanesib 0.032 | zotarolimus -0.02 | idasanutlin 0.005 | alisertib -0.12 | [2] 0.003 | gefitinib 0.095 | [3] 0.032 | lapatinib 0.001 | pictilisib 0.095 | [4] 0.11 | crizotinib 0.192 | [5] 0.178 | [6] -0.001 | duvelisib 0.079 | gandotinib -0.078 | tozasertib -0.062 | [7] -0.046 | doramapimod 0.035 | ispinesib 0.077

SUPT5H (UniProt O00267)
inactive: [1] 0.02 | filanesib -0.005 | zotarolimus 0.042 | idasanutlin -0.062 | alisertib -0.003 | [2] 0.058 | gefitinib 0.028 | [3] 0.027 | lapatinib -0.006 | pictilisib 0.05 | [4] 0.057 | crizotinib 0.049 | [5] 0.129 | [6] -0.057 | duvelisib 0.084 | gandotinib -0.043 | tozasertib 0 | [7] 0.079 | doramapimod -0.043 | ispinesib 0.02

TBC1D9B (UniProt Q66K14)
Sequence of UniProt Q66K14 (Q66K14 whole entry, looked up): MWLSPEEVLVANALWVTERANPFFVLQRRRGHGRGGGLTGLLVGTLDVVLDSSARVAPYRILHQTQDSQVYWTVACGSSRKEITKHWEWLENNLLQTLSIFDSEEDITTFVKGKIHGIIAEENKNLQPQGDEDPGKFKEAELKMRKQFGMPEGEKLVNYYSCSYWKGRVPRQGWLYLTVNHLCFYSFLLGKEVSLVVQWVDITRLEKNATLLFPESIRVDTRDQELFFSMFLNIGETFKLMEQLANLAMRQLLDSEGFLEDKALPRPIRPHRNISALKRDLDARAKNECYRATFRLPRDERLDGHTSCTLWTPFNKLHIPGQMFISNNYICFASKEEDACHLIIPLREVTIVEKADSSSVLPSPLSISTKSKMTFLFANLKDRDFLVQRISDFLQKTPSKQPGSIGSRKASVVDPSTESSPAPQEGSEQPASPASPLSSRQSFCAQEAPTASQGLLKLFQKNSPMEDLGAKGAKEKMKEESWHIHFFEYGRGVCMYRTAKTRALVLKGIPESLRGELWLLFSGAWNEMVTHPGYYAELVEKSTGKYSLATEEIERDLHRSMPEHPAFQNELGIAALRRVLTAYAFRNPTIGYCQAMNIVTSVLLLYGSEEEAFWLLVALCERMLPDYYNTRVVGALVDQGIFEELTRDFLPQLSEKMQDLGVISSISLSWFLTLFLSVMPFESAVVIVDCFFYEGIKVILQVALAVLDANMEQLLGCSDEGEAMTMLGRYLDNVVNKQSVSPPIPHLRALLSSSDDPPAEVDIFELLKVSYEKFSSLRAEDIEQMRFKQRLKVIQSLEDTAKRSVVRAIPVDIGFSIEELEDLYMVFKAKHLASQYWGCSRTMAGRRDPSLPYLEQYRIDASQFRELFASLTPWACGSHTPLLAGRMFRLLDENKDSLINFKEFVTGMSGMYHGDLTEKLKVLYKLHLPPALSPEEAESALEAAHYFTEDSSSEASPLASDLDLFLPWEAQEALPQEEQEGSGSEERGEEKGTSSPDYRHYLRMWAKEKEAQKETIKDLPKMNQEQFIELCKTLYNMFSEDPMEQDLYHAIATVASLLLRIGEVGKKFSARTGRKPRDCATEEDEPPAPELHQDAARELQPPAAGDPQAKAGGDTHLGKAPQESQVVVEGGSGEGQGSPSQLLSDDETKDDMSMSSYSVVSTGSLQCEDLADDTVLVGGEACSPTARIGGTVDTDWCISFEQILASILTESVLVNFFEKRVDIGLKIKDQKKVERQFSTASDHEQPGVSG
inactive: [1] -0.037 | filanesib 0.151 | zotarolimus 0.042 | idasanutlin -0.003 | alisertib 0.03 | [2] -0.026 | gefitinib -0.072 | [3] 0.03 | lapatinib -0.031 | pictilisib 0.068 | [4] 0.041 | crizotinib -0.084 | [5] 0.016 | [6] 0.008 | duvelisib 0.01 | gandotinib 0.024 | tozasertib 0.055 | [7] 0.072 | doramapimod 0.007 | ispinesib -0.127
